Rtt109 HAT inh = inhibitors of C. albicans Rtt109/Vps75 HAT, primary screen, biochemical, ThioGlo CoA-SH fluorescence, plate reader; Histone acetyltransferase RTT109 (Candida albicans (strain SC5314 / ATCC MYA-2876)), …; purified Rtt109/Vps75, 4 h; inhibition, % at 34.9 µM; hit rate 0.16% among 330,000;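 active means inhibition of at least 50% in every replicate; inconclusive means best replicate reaches 50% inhibition but some replicates fall short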
ABHD5 PLIN5 PPI = ABHD5-PLIN5 interaction inhibitors, primary screen, cell lysate, split luciferase complementation, luminescence. Perilipin-5 (Homo sapiens) + 1-acylglycerol-3-phosphate O-acyltransferase ABHD5 (Homo …. Split G. princeps luciferase complementation, 4 h. inhibition, % at 4 µM. hit rate 0.78% among 360,000;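 active means inhibition above the mean inhibition across every tested compound plus 3 SD, cut at about 22% in these data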
LANA-H2B inh = blockers of LANA interaction with H2A/H2B – biochemical, FP readout, HTS, primary screen | Protein LANA1 (Human herpesvirus 8 type P (isolate GK18)), Q9QR71 | cell-free LANA-H2A/H2B peptide, fluorescence polarization | inhibition, % (test concentration not listed) | hit rate 0.6% among 320,000; in the data active means inhibition mostly above about 10%, no sharp cut-off; inactive means mostly below about 6.7%
rCAG RNA binder = binders of r(CAG) RNA repeats, primary screen, biochemical, fluorescence | hit rate 1.3% among 370,000 | r(CAG) RNA repeat, TO-PRO-1 dye displacement fluorescence | AID 651821, 2012 | inhibition, % at 3 µM;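 active means inhibition above the plate cutoff, the mean of all test compounds on that plate plus 3 SD, cut at about 35% in these data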;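 further: higher means more dye released from RNA so lower well fluorescence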
ALR H2O2 inh = inhibitors of human ALR sulfhydryl oxidase, primary screen, biochemical, H2O2 detection, HRP-luminol luminescence, single point. purified ALR, DTT oxidation. inhibition, % (concentration not given with the values). hit rate 3.8% among 290,000;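 active means mean replicate inhibition above about 79%, with every replicate also reaching it, limit read from the data; inconclusive means only one of the two criteria met; inactive means mean below limit and not every replicate reaching it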
Target sequence (P55789 whole entry, looked up): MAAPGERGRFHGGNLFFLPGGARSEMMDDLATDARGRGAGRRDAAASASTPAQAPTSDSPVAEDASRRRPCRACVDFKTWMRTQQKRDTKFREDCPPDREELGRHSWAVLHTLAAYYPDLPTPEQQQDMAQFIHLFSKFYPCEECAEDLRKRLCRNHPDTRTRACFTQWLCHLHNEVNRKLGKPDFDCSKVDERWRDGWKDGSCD
PRMT1 inh = PRMT1 methyltransferase inhibitors, primary screen, biochemical, fluorescence polarization. Protein arginine N-methyltransferase 1 (Homo sapiens), Q99873. recombinant PRMT1, activity-based probe fluorescence polarization. inhibition, % at 2.79 µM. hit rate 1.3% among 370,000. AID 652257, 2013;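 active means inhibition above about 21% made by adding two undisclosed values, limit read from the data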
ABHD5-PLIN5 conf = ABHD5-PLIN5 interaction inhibitors, confirmation, biochemical, luminescence; inhibition, % at 4 µM; shares compounds with ABHD5 PLIN5 PPI; hit rate 67% among 2,200; in the data active means inhibition above about 23%
HNF4 split-luc = HNF4 dimerization inhibitors, counter-screen for ABHD5-PLIN5 interaction inhibitor project, biochemical, split-luciferase complementation, luminescence; shares compounds with ABHD5 PLIN5 PPI; inhibition, % at 4 µM; hit rate 77% among 2,200; AID 651674, 2012;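 active means mean inhibition across replicate wells exceeding the computed hit threshold, cut at about 13% in these data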;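 further: light from luciferase halves that rejoin when HNF4 fusion proteins dimerize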
Target sequence (P41235 whole entry, looked up, the tested form may be a part): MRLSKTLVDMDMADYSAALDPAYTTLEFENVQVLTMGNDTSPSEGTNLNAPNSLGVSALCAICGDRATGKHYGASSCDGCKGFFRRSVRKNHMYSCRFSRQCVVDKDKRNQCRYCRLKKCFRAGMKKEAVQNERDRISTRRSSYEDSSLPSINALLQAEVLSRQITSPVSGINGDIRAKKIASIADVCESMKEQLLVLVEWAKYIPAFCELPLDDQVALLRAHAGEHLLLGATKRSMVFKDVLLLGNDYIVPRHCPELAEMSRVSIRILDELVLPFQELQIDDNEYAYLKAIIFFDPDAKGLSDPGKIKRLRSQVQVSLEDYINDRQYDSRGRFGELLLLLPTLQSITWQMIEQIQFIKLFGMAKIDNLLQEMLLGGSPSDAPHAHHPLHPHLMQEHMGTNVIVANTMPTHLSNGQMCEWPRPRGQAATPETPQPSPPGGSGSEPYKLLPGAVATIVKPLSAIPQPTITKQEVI
Hits are given with their value; 0 = inactive; ? = inconclusive; - = not tested or not shown. The list is not random: actives were taken first. Their share in the collection is about 5.9%.

SMILES | Rtt109 HAT inh | ABHD5 PLIN5 PPI | LANA-H2B inh | rCAG RNA binder | ALR H2O2 inh | PRMT1 inh | ABHD5-PLIN5 conf | HNF4 split-luc
Cc1ccc(S(=O)(=O)CCc2nnc(NC(=O)C3CCCCC3)s2)cc1 | 0 | 0 | 0 | 0 | 0 | 0 | - | -
COc1ccc(-c2cc(C(F)(F)F)nc(S(C)(=O)=O)n2)cc1 | 0 | 48.4 | 0 | 0 | - | 0 | 67.2 | 91.1
S=C(NCCCN1CCOCC1)N1CCOCC1 | 0 | 0 | 0 | 0 | 0 | 0 | - | -
O=S(=O)(Nc1ccc(S(=O)(=O)Nc2ccccc2)cc1)c1ccccc1 | 0 | 0 | 0 | 0 | - | 0 | - | -
COC(=O)[C@H](C(C)C)N(CCc1cn(Cc2ccccc2)nn1)S(=O)(=O)c1ccccc1Br | - | - | - | 0 | - | 0 | - | -
O=C1Cc2ccccc2Sc2c(OCCN3CCCCC3)cccc21 | 55 | 25 | 0 | 0 | 0 | 0 | 0 | 0
O=C(Nc1nc2ncccn2c1-c1ccc(F)c(F)c1)c1ccccc1 | - | - | - | 0 | - | 0 | - | -
O=C1Nc2ccc(Br)cc2/C1=C/C1CC=CCC1 (stereo not drawn) | 0 | 25 | 0 | 0 | - | 0 | 53 | 38
CCC(c1ccccc1)c1noc(CCN(CC)CC)n1 (stereo not drawn) | - | 60 | - | 0 | - | 0 | 73 | 32
CCOC(=O)C(=Cc1ccc(-n2ccnc2)cc1)C(=O)OCC | 0 | 63.0 | 0 | 0 | 0 | 0 | 88.3 | 95.8
Cc1ccc(/C=C2\SC(=S)N(NS(=O)(=O)c3ccc(C)cc3)C2=O)cc1 | 0 | 0 | 0 | 0 | 0 | 0 | - | -
COc1ccc(/C=C2/C(=O)ON=C2c2ccccc2)cc1OC | 0 | 0 | 0 | 0 | 0 | 0 | - | -
CC(=O)OCC1=C(C(=O)O)N2C(=O)C(NC(=O)c3ccc(F)cc3)C2SC1 (stereo not drawn) | 0 | 30 | 0 | 0 | 0 | 24 | 0 | 28
O=C(CSc1nnc(CSc2nc3ccccc3s2)o1)NC1CCCCC1 | 0 | 0 | 0 | 0 | 0 | 0 | - | -
COc1ccc(-c2cn(CCc3c[nH]c4ccccc34)nn2)cc1 | 0 | 0 | 0 | 0 | 0 | 0 | - | -
O=C(Nc1ccc2c(c1)OCCO2)C(c1ccccc1)n1c(=O)c(-c2ccco2)nc2ccccc21 (stereo not drawn) | - | 0 | - | 0 | - | 0 | - | -
Cc1ccc(-c2nc3ncccn3c2NC(=O)c2ccc(F)cc2)cc1 | - | - | - | 0 | - | 0 | - | -
O=C(NCc1cccnc1)/C(=C\c1ccc(-c2cccc(Cl)c2)o1)S(=O)(=O)c1ccccc1 | 0 | 81.6 | - | 0 | 0 | 0 | 96.7 | 87.7
CCc1ccc(/C=C/C(=O)c2c(C)cc(C)[nH]c2=O)cc1 | 0 | 29 | 0 | 0 | 0 | 0 | 48 | 29
O=C(C=C1SCCS1)/C=C/c1ccco1 | 0 | 31 | 0 | 0 | ? | 22 | 44 | 48
COCC1=C(C(=O)OC)C(c2ccco2)n2ncnc2N1 (stereo not drawn) | - | 38 | 0 | 0 | 0 | 0 | 0 | 0
Cc1cn([C@@H](CCCCNC(=O)OC(C)(C)C)C(=O)NCCCCCCCCCCC(=O)N2CCN(C(=O)OC(C)(C)C)CC2)nn1 | 0 | 24 | 0 | - | 0 | - | 0 | 0
CCOC(=O)c1c(C)oc2c1c(CN1CCN(CCO)CC1)c(O)c1ccccc12 | 0 | 35 | - | 0 | - | 0 | 63 | 25
C=CC(=O)N1c2ccccc2Sc2ccc(NC(=O)OCC)cc21 | 0 | 30 | 0 | 0 | 0 | 0 | 62 | 29
Oc1ccc2ccccc2c1CN1CCN(C/C=C/c2ccccc2)CC1 | 0 | 0 | 0 | 0 | 0 | 0 | - | -
SMILES | Rtt109 HAT inh | ABHD5 PLIN5 PPI | LANA-H2B inh | rCAG RNA binder | ALR H2O2 inh | PRMT1 inh | ABHD5-PLIN5 conf | HNF4 split-luc
CCN(C(=O)COC(=O)/C(=C/c1ccccc1)n1nnnc1C)C1CCCCC1 | 0 | 34 | 0 | 0 | 0 | 0 | 52 | 36
Fc1ccc(NCc2cccnc2)cc1F | 0 | 0 | 0 | 0 | 0 | 0 | - | -
N#Cc1ccc(Cn2ccc3ccc(-c4ccc5ccn(Cc6ccc(C#N)cc6)c5c4)cc32)cc1 | - | - | - | 0 | - | 0 | - | -
CCOc1ccc(N=Nc2c(=O)[nH]n3c(=O)c4c([nH]c23)CCCC4)cc1 | 0 | 0 | 0 | 0 | 0 | 0 | - | -
CCCN1C(=O)S/C(=C/c2ccc(N3CCOCC3)o2)C1=O | 0 | 83 | 0 | 0 | 99 | 0 | 32 | 93
CN(Cc1ccco1)S(=O)(=O)c1nnc(NC(=O)c2ccccc2Cl)s1 | 0 | 30 | 0 | 0 | 0 | 0 | 46 | 74
CC(=O)C(=Cc1ccc(Cl)cc1)C(=O)c1ccccc1 | - | 85 | - | 0 | - | 0 | 102 | 98
CCN(CC)S(=O)(=O)c1ccc(C)c(NC(=O)Cc2ccc(S(=O)(=O)N3CCOCC3)s2)c1 | 0 | 23.4 | 0 | 0 | 0 | 0 | 0 | 0
COc1cc2cccc(OC)c(=O)c2c(O)c1OC | - | 0 | 0 | 0 | - | 0 | - | -
CC1=NN(C(N)=S)C(=O)C1N=Nc1ccccc1C (stereo not drawn) | 0 | 0 | 0 | 0 | 0 | 0 | - | -
CCCCCCCC[n+]1cccc(C(=O)N(CC)CC)c1 | - | 0 | 0 | 0 | 0 | 0 | - | -
CCN(CC)S(=O)(=O)c1ccc(C(=O)Nc2cc(S(=O)(=O)N3CCOCC3)ccc2N2CCN(C)CC2)cc1 | ? | 0 | - | 0 | - | 0 | - | -
COC(=O)C(=C/C(C)=C/c1cccnc1)C(=O)OC | 0 | 34 | 0 | 0 | 92 | 0 | 54 | 53
COc1cc(/C=C/C(=O)c2ccc([N+](=O)[O-])o2)ccc1O | 0 | 27 | 0 | 0 | ? | 0 | 96 | 94
COc1cc(/C=C(/C(=O)c2cccs2)c2nc3ccccc3[nH]2)ccc1O | 0 | 35 | 0 | 0 | ? | 0 | 76 | 68
O=C(NC(Nc1nc2ccccc2s1)(C(F)(F)F)C(F)(F)F)c1ccccc1 | 0 | 0 | 0 | 0 | 0 | 0 | - | -
CC(Sc1ccsc1[N+](=O)[O-])C(=O)NCc1ccco1 (stereo not drawn) | 0 | 28.4 | 0 | 0 | 0 | 0 | 0 | 21.1
CCCCCCCCCc1conc1C(=O)/C=C/c1oc2c(c1C)CCC(C)C2 (stereo not drawn) | - | 42 | - | 0 | - | 0 | 37 | 0
O=c1[nH]c(/C=C/c2ccc([N+](=O)[O-])cc2)c([N+](=O)[O-])c(=O)[nH]1 | 0 | 50 | 0 | 0 | 0 | 0 | 85 | 79
CCOc1ccc(C(=O)Nc2cc3c(cc2N2CCCC2)n(CC)c(=O)n3CC)cc1OCC | 0 | 0 | 0 | 0 | 0 | 0 | - | -
CC1(C(=O)NC2CCCC2)CCC(=O)N1CCc1c[nH]c2ccccc12 (stereo not drawn) | - | 0 | - | 0 | - | 0 | - | -
O=S(=O)(/C(=C/c1ccc(C(F)(F)F)cc1)c1nc2ccccc2[nH]1)c1ccccc1 | 0 | 70.2 | 0 | 0 | 0 | 0 | 104.2 | 103.3
CCOc1cc(/C=C\[N+](=O)[O-])ccc1OCC(=O)N1CCOCC1 | 0 | 29.0 | 0 | 0 | 0 | 0 | 69.6 | 69.9

Assay outcomes deposited in PubChem BioAssay by several laboratories.
